For 8 molecules, Percent Effect results are on record in ChEMBL document CHEMBL3988442, “University of Dundee, Small-Polar-MMV Screening Library” (2021).

Molecules are shown by their SMILES. For some of these results: Measured potencies and affinities stand elsewhere.

Set-up in all cases: scale not given: direction of the effect not stated beside the values
Assay [1] deals with Protein translocase subunit SecA (Escherichia coli (strain K12)) (UniProt P10408). Nature of the assay: Assay to Identify E. coli SecA ATPase Inhibitors. As to conditions: 30 µM. Type of assay: functional.
Sequence of Protein translocase subunit SecA (Escherichia coli (strain K12)) (P10408 whole entry): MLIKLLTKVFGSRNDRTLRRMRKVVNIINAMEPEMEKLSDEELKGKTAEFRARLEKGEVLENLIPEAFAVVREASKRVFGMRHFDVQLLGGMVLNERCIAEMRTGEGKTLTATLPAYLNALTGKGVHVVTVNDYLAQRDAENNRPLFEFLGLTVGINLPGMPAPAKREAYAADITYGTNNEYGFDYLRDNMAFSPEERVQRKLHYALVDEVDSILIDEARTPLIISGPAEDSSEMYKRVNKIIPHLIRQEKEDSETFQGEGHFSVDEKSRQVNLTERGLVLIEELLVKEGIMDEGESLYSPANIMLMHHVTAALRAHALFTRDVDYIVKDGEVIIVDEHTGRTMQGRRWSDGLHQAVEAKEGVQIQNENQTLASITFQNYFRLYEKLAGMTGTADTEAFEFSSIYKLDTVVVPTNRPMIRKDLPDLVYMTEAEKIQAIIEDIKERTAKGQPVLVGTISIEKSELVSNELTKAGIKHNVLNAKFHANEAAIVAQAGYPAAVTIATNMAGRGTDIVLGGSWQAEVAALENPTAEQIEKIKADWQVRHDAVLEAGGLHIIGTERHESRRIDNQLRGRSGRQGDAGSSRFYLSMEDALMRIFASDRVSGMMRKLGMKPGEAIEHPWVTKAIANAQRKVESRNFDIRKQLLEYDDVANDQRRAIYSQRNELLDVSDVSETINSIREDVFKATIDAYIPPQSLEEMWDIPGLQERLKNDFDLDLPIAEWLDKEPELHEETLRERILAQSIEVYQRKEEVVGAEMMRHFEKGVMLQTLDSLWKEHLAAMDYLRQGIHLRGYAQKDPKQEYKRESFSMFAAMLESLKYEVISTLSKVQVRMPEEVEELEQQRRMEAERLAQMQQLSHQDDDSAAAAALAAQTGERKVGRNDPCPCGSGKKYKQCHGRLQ
Assay [2] concerns the target T1, Ubiquitin-activating enzyme e1, putative (Leishmania donovani (strain BPK282A1)) (UniProt E9BSI1).
T1 sequence (whole entry): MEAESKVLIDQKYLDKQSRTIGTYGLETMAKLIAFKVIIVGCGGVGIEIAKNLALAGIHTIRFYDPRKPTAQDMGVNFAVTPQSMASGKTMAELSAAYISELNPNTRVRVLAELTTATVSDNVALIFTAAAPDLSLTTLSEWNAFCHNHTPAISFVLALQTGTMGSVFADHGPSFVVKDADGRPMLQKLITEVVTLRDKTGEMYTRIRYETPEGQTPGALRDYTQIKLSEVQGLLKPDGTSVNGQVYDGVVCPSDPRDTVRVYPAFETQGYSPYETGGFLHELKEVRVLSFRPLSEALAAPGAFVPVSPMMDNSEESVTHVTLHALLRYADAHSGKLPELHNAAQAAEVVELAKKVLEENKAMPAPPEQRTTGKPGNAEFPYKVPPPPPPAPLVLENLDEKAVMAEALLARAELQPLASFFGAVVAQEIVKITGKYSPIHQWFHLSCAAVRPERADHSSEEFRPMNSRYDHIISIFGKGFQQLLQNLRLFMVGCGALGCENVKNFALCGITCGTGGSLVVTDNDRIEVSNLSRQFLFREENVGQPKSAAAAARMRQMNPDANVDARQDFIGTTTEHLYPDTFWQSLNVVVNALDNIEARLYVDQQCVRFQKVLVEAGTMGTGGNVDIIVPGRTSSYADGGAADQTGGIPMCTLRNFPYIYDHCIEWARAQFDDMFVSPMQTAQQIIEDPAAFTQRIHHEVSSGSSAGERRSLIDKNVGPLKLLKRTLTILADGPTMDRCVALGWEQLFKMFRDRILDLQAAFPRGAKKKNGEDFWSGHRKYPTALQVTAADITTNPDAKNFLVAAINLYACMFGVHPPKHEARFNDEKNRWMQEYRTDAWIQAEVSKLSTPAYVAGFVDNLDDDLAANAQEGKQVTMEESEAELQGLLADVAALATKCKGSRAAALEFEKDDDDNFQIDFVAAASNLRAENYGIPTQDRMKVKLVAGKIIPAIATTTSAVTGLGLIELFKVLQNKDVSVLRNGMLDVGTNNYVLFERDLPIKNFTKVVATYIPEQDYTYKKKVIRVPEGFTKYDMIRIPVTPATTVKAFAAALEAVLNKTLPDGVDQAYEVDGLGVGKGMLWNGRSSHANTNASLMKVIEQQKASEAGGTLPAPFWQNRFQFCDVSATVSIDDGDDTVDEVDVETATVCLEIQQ
Nature of the assay: Leishmania donovani Ubiquitin Activating Enzyme (LdE1). It is filed as functional. As to conditions: 30 µM.

For assay [3], the target named is AMP-activated protein kinase, AMPK (Homo sapiens) (UniProt P54646+O43741+P54619+Q9UGJ0+Q9Y478+Q13131+Q9UGI9). Nature of the assay: AMP-dependent Kinase enzyme assay. An in vitro enzyme assay that detects ADP turnover that is directly proportional to AMPK activity. This uses naive AMPK that is activated during the assay with MK-8722. It is filed as functional. The following applies: 30 µM.

In assay [4] the target is Sialic acid-binding Ig-like lectin 9 (Homo sapiens) (UniProt Q9Y336). In words: Hs-Siglec9 ALPHAscreen SOP 20170721. The following applies: 10 µM. On the technique in general: Alpha assays give light when donor and acceptor beads are brought close together.
Sequence of Sialic acid-binding Ig-like lectin 9 (Homo sapiens) (Q9Y336 whole entry): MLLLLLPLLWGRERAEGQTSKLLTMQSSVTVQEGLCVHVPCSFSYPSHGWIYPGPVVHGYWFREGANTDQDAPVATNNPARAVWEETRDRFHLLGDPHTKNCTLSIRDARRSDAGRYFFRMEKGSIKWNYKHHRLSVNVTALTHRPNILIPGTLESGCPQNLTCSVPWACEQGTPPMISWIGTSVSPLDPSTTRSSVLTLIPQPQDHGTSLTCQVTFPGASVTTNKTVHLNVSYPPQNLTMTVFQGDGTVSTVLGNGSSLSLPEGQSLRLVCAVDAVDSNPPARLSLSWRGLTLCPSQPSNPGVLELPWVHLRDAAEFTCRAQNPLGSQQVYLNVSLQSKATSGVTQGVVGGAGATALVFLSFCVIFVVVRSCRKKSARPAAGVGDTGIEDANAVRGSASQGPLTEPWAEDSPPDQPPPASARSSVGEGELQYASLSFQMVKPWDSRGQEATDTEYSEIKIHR
In the next assay the test system is Trypanosoma cruzi. Nature of the assay: Trypanosoma cruzi phosphomannomutase and mannose-1-phosphate guanylyltransferase assay. It is filed as functional. As to conditions: 10 µM.
Assay [5] concerns the target T2, Arginase-2, mitochondrial (Homo sapiens) (UniProt P78540).
T2 sequence (whole entry): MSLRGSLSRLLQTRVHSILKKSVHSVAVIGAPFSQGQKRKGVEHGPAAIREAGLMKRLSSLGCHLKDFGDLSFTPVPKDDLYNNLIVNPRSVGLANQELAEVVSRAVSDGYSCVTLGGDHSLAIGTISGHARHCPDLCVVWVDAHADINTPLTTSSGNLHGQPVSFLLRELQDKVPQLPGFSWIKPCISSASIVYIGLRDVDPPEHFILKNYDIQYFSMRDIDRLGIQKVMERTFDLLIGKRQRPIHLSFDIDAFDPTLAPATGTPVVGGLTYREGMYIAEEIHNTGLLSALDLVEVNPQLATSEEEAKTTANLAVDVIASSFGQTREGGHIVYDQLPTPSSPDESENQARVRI
In words: in vitro enzyme assay to detect the production of urea directly proportional to the activity of Arginase II. Also: in the data most compounds retested in dose-response had high values. It is filed as functional. As to conditions: 33.3 µM.

Assay [6] has as its target T3, Proteasome subunit beta (Trypanosoma cruzi) (UniProt O96673).
T3 sequence (whole entry): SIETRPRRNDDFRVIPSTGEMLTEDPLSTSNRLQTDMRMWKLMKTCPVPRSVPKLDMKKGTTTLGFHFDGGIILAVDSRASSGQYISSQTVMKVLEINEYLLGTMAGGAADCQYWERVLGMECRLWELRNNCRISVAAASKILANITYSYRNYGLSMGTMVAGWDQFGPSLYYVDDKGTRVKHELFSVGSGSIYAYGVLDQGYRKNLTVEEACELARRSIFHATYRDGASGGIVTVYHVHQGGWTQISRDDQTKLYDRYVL
Nature of the assay: Trypanosoma cruzi proteasome chymotrypsin-like activity (TcProtChymo) assay. Also: in the data most compounds retested in dose-response had high values. Type of assay: functional. The following applies: 9.37 µM.

The species named for the next assay is Homo sapiens. Nature of the assay: To identify inhibition of the IFN signalling (Jak-Stat) pathway via expression of an eGFP reporter gene under the control of an IFN-stimulated response element (ISRE) containing MxA promoter. It is filed as functional. The following applies: 30 µM. (In general: Reporter assays use an easily measured gene product as a stand-in for the process of interest.)

Assay [7] deals with T4, Tyrosyl-tRNA synthetase, putative (Trypanosoma cruzi (strain CL Brener)) (UniProt Q4DSP6).
T4 sequence (whole entry): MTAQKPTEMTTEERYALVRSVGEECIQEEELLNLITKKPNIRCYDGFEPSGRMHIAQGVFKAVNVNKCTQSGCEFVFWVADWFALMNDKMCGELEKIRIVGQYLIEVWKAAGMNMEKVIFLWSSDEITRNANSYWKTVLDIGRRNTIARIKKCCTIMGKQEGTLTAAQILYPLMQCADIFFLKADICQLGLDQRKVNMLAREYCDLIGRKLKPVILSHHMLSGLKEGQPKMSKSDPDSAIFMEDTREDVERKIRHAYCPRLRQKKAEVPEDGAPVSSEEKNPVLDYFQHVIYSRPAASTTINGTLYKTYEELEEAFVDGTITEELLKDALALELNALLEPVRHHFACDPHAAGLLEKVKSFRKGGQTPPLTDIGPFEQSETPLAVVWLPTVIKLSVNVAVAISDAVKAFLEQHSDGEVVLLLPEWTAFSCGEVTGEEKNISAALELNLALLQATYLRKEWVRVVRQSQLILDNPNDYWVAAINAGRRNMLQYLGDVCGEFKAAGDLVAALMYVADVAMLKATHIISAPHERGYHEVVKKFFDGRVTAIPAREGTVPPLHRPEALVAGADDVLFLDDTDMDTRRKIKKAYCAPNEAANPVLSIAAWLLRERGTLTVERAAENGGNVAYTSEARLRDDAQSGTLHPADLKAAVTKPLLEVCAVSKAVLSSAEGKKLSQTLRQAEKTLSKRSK
In words: Trypanosoma cruzi tyrosyl tRNA synthetase (TcYRS) _High Tyrosine SOP. Also: in the data most compounds retested in dose-response had high values. It is filed as functional. The following applies: 30 µM.

In assay [8] the target is T4, Tyrosyl-tRNA synthetase, putative (Trypanosoma cruzi (strain CL Brener)). In words: Trypanosoma cruzi tyrosyl tRNA synthetase (TcYRS) SOP. It is filed as functional. As to conditions: 30 µM.
The target of assay [9] is Chromo domain-containing protein 1 (Saccharomyces cerevisiae (strain ATCC 204508 / S288c) (Baker's yeast)) (UniProt P32657). In words: ScCHD-1 Enzyme Inhibition Assay. Also: in the data most compounds retested in dose-response had high values. Type of assay: functional. The following applies: 30 µM.
Sequence of Chromo domain-containing protein 1 (Saccharomyces cerevisiae (strain ATCC 204508 / S288c) (Baker's yeast)) (P32657 whole entry, the tested form may be a part): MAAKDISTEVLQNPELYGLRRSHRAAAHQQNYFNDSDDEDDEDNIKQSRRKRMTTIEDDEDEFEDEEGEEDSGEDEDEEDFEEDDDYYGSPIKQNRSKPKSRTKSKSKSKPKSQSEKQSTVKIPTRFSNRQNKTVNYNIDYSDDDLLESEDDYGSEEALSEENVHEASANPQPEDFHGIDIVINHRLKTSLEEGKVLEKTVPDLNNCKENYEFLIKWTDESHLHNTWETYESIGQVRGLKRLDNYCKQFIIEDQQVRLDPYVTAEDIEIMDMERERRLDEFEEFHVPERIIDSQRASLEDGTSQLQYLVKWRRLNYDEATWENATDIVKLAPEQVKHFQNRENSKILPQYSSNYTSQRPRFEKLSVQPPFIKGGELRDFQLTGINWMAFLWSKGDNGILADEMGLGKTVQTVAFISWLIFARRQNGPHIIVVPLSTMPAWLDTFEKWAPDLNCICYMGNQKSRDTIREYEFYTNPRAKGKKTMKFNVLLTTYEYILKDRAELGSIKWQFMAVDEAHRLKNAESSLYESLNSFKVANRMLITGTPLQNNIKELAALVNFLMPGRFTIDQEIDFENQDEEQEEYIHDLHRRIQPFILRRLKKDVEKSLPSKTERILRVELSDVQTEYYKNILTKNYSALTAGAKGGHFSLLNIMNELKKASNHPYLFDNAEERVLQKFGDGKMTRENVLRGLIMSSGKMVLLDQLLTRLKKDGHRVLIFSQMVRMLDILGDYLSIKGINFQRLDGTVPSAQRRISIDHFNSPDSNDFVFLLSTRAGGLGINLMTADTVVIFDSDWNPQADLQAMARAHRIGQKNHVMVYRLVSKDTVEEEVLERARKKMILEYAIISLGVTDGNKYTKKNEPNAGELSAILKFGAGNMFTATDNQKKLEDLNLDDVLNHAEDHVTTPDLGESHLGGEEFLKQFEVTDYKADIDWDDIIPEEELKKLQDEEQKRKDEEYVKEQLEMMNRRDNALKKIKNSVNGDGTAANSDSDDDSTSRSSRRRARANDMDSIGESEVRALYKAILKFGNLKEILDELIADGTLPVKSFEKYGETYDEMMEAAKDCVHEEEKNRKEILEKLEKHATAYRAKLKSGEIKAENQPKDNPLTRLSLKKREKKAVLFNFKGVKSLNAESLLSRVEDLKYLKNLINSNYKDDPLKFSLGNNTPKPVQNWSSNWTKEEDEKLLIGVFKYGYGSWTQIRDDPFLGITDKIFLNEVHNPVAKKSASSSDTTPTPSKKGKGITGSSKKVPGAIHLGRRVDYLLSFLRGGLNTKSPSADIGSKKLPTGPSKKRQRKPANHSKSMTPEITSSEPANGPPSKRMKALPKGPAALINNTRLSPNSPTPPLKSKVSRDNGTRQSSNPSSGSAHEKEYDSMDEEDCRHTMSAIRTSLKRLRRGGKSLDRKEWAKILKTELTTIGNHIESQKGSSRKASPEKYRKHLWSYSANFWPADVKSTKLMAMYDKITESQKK

`CNc1nc(CNC(=O)Nc2ccccc2-c2noc(C)n2)cs1`: the Percent Effect was -1.81% in assay [1]; -2.63% in assay [2]; -2.79% in assay [3]; -0.349% in assay [4]; -3.19% in the assay with Trypanosoma cruzi; -1.92% in assay [5]. Moreover, the Percent Effect in [6] was 3.01%; in the assay listed under Homo sapiens it was 17.1%; in assay [7], 1.47%; in [8], -4.88%; in assay [9], -4.83%.

With `Cc1cnccc1N1CCCN(C(=O)CCCc2cn[nH]c2)CC1`, the Percent Effect in assay [1] is -2.89%; in [2] it was 11%; in assay [3], -5.34%; in [4], 18.3%; with Trypanosoma cruzi, 3.92%; in [5], -1.36%. The Percent Effect was -1.06% in assay [6]; 4.4% in the assay filed under Homo sapiens; 1.07% in assay [7]; 7.5% in assay [8]; -3.49% in assay [9].

Consider `CSCCC1c2nc[nH]c2CCN1Cc1ccnc2ccccc12` (stereo not drawn), for which the Percent Effect in assay [1] was -3.26%; in assay [2] it was 10.7%; in assay [3] it was -26.6%; in [4], 14.2%; with Trypanosoma cruzi it was 4.38%; in assay [5], 5.73%. Further, the Percent Effect in assay [6] is 25.5%; in the assay filed under Homo sapiens, 10.9%; in assay [7], 9.29%; in assay [8], 6.17%; in assay [9], -4.91%.

`Cc1n[nH]cc1CNc1ccc2c(c1)N(C(=O)OC(C)(C)C)CCC2`: the Percent Effect is -6.86% in assay [1]; 7.79% in assay [2]; -1.81% in assay [3]; 5.14% in [4]; 1.08% in the assay on Trypanosoma cruzi; -8.28% in assay [5]. In addition, the Percent Effect in [6] was found to be 7.65%; in the assay filed under Homo sapiens, 4.68%; in assay [7] it was 4.3%; in assay [8] it was 8.64%; in assay [9], 0.972%.

For `CCN(c1ccc(C(=O)NCCCN2CCCC2)cc1)S(=O)(=O)CC`, the Percent Effect in assay [1] was -0.13%; in assay [2] it was 5.26%; in [3], -1.17%; in assay [4] it was -1.94%; in the assay on Trypanosoma cruzi, -9.83%; in [5], -7.1%. The Percent Effect in assay [6] was 14.1%; in the assay filed under Homo sapiens, -5.53%; in assay [7], 4.25%; in assay [8] it was 7.79%; in [9], -3.78%.

With `COc1ccc(CCN2CCC(N3CCN(C)C3=O)CC2)cc1`, the Percent Effect in assay [1] is -6.17%; in assay [2] it was 13%; in [3] it was 0.0857%; in assay [4], 0.317%; with Trypanosoma cruzi, -1.87%; in assay [5], -4.98%. The Percent Effect in assay [6] is 8.45%; in the assay listed under Homo sapiens it was 4.3%; in assay [7], 4.85%; in [8] it was 12.2%; in assay [9] it was -7.97%.

Regarding `O=C(CCC(=O)N1CCCC1c1cccs1)N1CCc2sccc2C1` (stereo not drawn), the Percent Effect in assay [1] was 1.64%; in assay [2], -8.11%; in assay [3], -5.22%; in [4], 4.27%; in the assay on Trypanosoma cruzi, 5%; in assay [5], -1.6%. The Percent Effect in assay [6] was 3.42%; in the assay listed under Homo sapiens it was 19.6%; in [7], 3.45%; in assay [8], 3.7%; in [9], -5.21%.

On to `Cc1cccc(-c2nc(CN3CCCCC3Cn3cncn3)no2)c1` (stereo not drawn), for which the Percent Effect is -1.65% in assay [1]; -5.26% in [2]; 5.98% in [3]; 4.13% in assay [4]; 3.19% in the assay with Trypanosoma cruzi; 3.45% in assay [5]. Besides, the Percent Effect in assay [6] was 2.34%; in the assay filed under Homo sapiens it was -0.995%; in assay [7], 7.35%; in assay [8], 0%; in assay [9], 6.07%.
